36 molecules from the supplement of paper PMC12067926 can be followed below.

Each structure is given as a SMILES string. Values without a mark were called inactive.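 The calls were made as follows: active = growth AUC significantly below the DMSO wells by Dunnett test; inactive = the rest.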

In one assay the test system is Microbacterium 1 (Microbacterium arborescens). Put plainly: relative growth (AUC of 72 h growth curve relative to DMSO control, dAUC) (ratio); higher = more growth (less inhibition), active = hit call of the paper. To be noted: 20 µM. The essentials:
(§1)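 Isolates from Icelandic stream sediments and Silwood Park soil, along with whole sediment communities, were grown in Luria–Bertani medium to carrying capacity and diluted 1:100 into 96-well plates with each chemical at 20 µM (1% DMSO). A600 was measured hourly for 72 h, and values were averaged over three biological replicates. Relative growth (dAUC) is the spline-integrated growth-curve area over the mean of the DMSO controls.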
In the case of `N#Cc1c(Cl)c(Cl)c(Cl)c(C#N)c1Cl`, the relative growth is 1.06.

Regarding `O=C(NCCc1ncc(C(F)(F)F)cc1Cl)c1ccccc1C(F)(F)F`, the relative growth was 1.02.

For `CCc1cc(C)cc(CC)c1-c1c(OC(=O)C(C)(C)C)n2n(c1=O)CCOCC2`, the relative growth was 1.03.

Consider `CC1(C)CON(Cc2ccccc2Cl)C1=O`, for which the relative growth is 1.

As to `CCOCn1c(-c2ccc(Cl)cc2)c(C#N)c(Br)c1C(F)(F)F`, the relative growth is 0.996.

Take `COc1cc(C)c(C(=O)c2c(OC)ccc(Br)c2C)c(OC)c1OC`: the relative growth is 1.03.

As to `CCOc1ccc(C(C)(C)COCc2cccc(Oc3ccccc3)c2)cc1`, the relative growth is 1.04.

Regarding `CCCCCCCCCCCCNC(=N)N`, the relative growth is 0.881.

Turning to `CN/C(=N/CC1CCOC1)N[N+](=O)[O-]` (centres undefined), the relative growth is 1.02.

As for `CC1COC(Cn2cncn2)(c2ccc(Oc3ccc(Cl)cc3)cc2Cl)O1` (centres undefined), the relative growth is 0.936.

As for `CNC(=O)ON=C(C)SC`, the relative growth is 0.999.

Turning to `CC(C)(C)c1ccc(CSc2cnn(C(C)(C)C)c(=O)c2Cl)cc1`, the relative growth is 1.08.

For the molecule `Cc1nnc(-c2ccccc2)c(=O)n1N`, the relative growth is 1.01.

With `CCC(C)(C)C(=O)OC1=C(c2ccc(Cl)cc2Cl)C(=O)OC12CCCCC2`, the relative growth was 0.978.

Turning to `O=C(O)COc1ccc(Cl)cc1Cl`, the relative growth was 1.02.

As for `CC(C)N(C)S(=O)(=O)NC(=O)c1cc(-n2c(=O)cc(C(F)(F)F)n(C)c2=O)c(F)cc1Cl`, the relative growth is 1.

`COc1ncc(F)c2nc(S(=O)(=O)Nc3c(F)cccc3F)nn12`: the relative growth was 1.03.

On to `CCCCC(C#N)(Cn1cncn1)c1ccc(Cl)cc1` (centres undefined), for which the relative growth was 0.925.

Another assay relates to Neobacillus 1 (Neobacillus soli). The description is as above. Conditions: 20 µM. The essentials: as §1
Consider `Nc1c([N+](=O)[O-])ccc(Oc2ccccc2)c1Cl`, for which the relative growth is 0.913.

For `COCC(=O)N(c1c(C)cccc1C)[C@H](C)C(=O)OC`, the relative growth is 1.01.

Consider `O=C(Nc1ccc(F)cc1F)c1cccnc1Oc1cccc(C(F)(F)F)c1`, for which the relative growth was 1.06.

For the molecule `N#Cc1sc2c(=O)c3ccccc3c(=O)c=2sc1C#N`, the relative growth was 1.

As for `CC(C)OC(=O)Nc1cccc(Cl)c1`, the relative growth is 1.09.

Regarding `N#C/N=C1\SCCN1Cc1ccc(Cl)nc1`, the relative growth was 1.07.

`CC(Oc1ccc(Oc2ncc(C(F)(F)F)cc2Cl)cc1)C(=O)O` (centres undefined): the relative growth is 0.973.

Regarding `Oc1ccccc1-c1ccccc1`, the relative growth is 0.9.

As for `C#CCOc1ccc(CCNC(=O)C(OCC#C)c2ccc(Cl)cc2)cc1OC` (centres undefined), the relative growth is 0.98.

In the case of `O=[N+]([O-])c1cc(C(F)(F)F)c(Cl)c([N+](=O)[O-])c1Nc1ncc(C(F)(F)F)cc1Cl`, the relative growth is 0.169 (active).

With `CC(C)CC(C)c1sccc1NC(=O)c1cn(C)nc1C(F)(F)F` (centres undefined), the relative growth is 0.924.

Consider `O=C1C=C(N(Cc2ccc(Cl)nc2)CC(F)F)CO1`, for which the relative growth is 1.02.

As for `O=C(Nc1ccccc1-c1ccc(Cl)cc1)c1cccnc1Cl`, the relative growth was 1.06.

In the case of `CC(C)N1C(=O)c2ccccc2NS1(=O)=O`, the relative growth was 1.04.

With `CCC(=O)Nc1ccc(Cl)c(Cl)c1`, the relative growth was 0.962.

On to `ClC1C(Cl)C(Cl)C(Cl)C(Cl)C1Cl` (centres undefined), for which the relative growth was 0.941.

For the molecule `CN/C(=N\[N+](=O)[O-])NCc1cnc(Cl)s1`, the relative growth was 0.85.

Regarding `CCc1cnc(C2=NC(C)(C(C)C)C(=O)N2)c(C(=O)O)c1` (centres undefined), the relative growth was 1.01.

As for `N#Cc1c(Cl)c(Cl)c(Cl)c(C#N)c1Cl`, the relative growth is 0.966.

For `O=C(NCCc1ncc(C(F)(F)F)cc1Cl)c1ccccc1C(F)(F)F`, the relative growth is 0.981.

Turning to `CCc1cc(C)cc(CC)c1-c1c(OC(=O)C(C)(C)C)n2n(c1=O)CCOCC2`, the relative growth is 0.861.

Turning to `CC1(C)CON(Cc2ccccc2Cl)C1=O`, the relative growth is 0.965.

In the case of `CCOCn1c(-c2ccc(Cl)cc2)c(C#N)c(Br)c1C(F)(F)F`, the relative growth is 0.979.

As for `COc1cc(C)c(C(=O)c2c(OC)ccc(Br)c2C)c(OC)c1OC`, the relative growth is 1.06.

Regarding `CCOc1ccc(C(C)(C)COCc2cccc(Oc3ccccc3)c2)cc1`, the relative growth is 0.881.

For `CCCCCCCCCCCCNC(=N)N`, the relative growth is 0.98.

`CN/C(=N/CC1CCOC1)N[N+](=O)[O-]` (centres undefined): the relative growth is 0.994.

Take `CC1COC(Cn2cncn2)(c2ccc(Oc3ccc(Cl)cc3)cc2Cl)O1` (centres undefined): the relative growth was 1.08.

As to `CNC(=O)ON=C(C)SC`, the relative growth was 1.01.

`CC(C)(C)c1ccc(CSc2cnn(C(C)(C)C)c(=O)c2Cl)cc1`: the relative growth is 0.915.

Regarding `Cc1nnc(-c2ccccc2)c(=O)n1N`, the relative growth was 0.937.

Regarding `CCC(C)(C)C(=O)OC1=C(c2ccc(Cl)cc2Cl)C(=O)OC12CCCCC2`, the relative growth is 1.

Regarding `O=C(O)COc1ccc(Cl)cc1Cl`, the relative growth was 1.

For `CC(C)N(C)S(=O)(=O)NC(=O)c1cc(-n2c(=O)cc(C(F)(F)F)n(C)c2=O)c(F)cc1Cl`, the relative growth is 0.98.

Consider `COc1ncc(F)c2nc(S(=O)(=O)Nc3c(F)cccc3F)nn12`, for which the relative growth is 1.04.

Consider `CCCCC(C#N)(Cn1cncn1)c1ccc(Cl)cc1` (centres undefined), for which the relative growth is 0.942.
